Hit rate of the full screen: of about 200,000 compounds, about 4,500 (2.2%) were called active. About 12% were inconclusive and are not listed. Calls follow the shape of the dose curve; as a rule, active = well fitted inhibition curve with a large enough effect; inconclusive = small, poorly fitted or top-dose-only effect, or effect the other way; inactive = flat fitted curve, though single readings scatter. The sample as a whole holds a higher share of actives than the screen did.
Target: Cruzipain (Trypanosoma cruzi) (UniProt P25779)
Assay: qHTS Assay for Promiscuous and Specific Inhibitors of Cruzain (without detergent); also: nearly all actives have a fitted effect of over 40% in size;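 as to max response, negative = inhibition: plate controls were enzyme without inhibitor for no effect and buffer without enzyme for full effect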
Settings: purified cruzain, Z-FR-AMC fluorescence, no detergent
Method in brief: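 Purified cruzain at 1.5 nM, pre-incubated 15 min with compound at room temperature in 100 mM sodium acetate pH 5.5, 5 mM DTT, 0.00005% Triton X-100. Reaction started with 2 uM Z-FR-AMC; AMC fluorescence increase over 60 s gives rate.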
Potency is read from the fitted curve at half-maximal effect.

Cruzipain (Trypanosoma cruzi), sequence (P25779 123-467 limits assumed): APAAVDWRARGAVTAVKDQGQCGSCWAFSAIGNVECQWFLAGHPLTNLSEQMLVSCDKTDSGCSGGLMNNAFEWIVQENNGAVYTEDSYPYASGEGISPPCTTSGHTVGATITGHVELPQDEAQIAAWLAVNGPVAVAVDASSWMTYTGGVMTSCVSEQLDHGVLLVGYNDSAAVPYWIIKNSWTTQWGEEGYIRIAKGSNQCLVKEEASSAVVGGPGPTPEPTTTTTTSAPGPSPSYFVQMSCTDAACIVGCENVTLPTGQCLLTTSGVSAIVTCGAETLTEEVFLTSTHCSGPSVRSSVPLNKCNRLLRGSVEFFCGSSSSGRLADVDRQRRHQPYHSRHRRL

| SMILES | max response, negative = inhibition | Potency |
| --- | --- | --- |
| Cc1cccc(C(=O)N2CCc3cc(CNC(=O)Cc4ccc(F)cc4)ccc32)c1 | -5.89% (inactive) |  |
| CCc1cccc(C)c1NS(=O)(=O)c1ccc(-c2cc(C)no2)s1 | -2.03% (inactive) |  |
| CCOC(=O)C1CCN(c2ncnc3c2c(-c2ccccc2)cn3-c2cccc(C)c2)CC1 | 9.85% (inactive) |  |
| c1ccc2[nH]c(-c3nc4ccccc4[nH]3)nc2c1 | 9% (inactive) |  |
| Cc1nc2ccccc2cc1C(=O)N/N=C/c1ccc([N+](=O)[O-])cc1 | -1.64% (inactive) |  |
| Cc1ccc(C2=NN(C(=O)CSc3nc(N)cc(N)n3)C(c3ccco3)C2)cc1 (stereo unspecified) | 4.32% (inactive) |  |
| COCC(=O)Nc1nnc(COc2ccccc2)s1 | 2.8% (inactive) |  |
| COc1ccc(/C=N/NC(=O)c2ccccc2)cc1OS(=O)(=O)c1ccccc1 | -2.21% (inactive) |  |
| c1ccc(Nc2nc(N3CCOCC3)c3ccccc3n2)cc1 |  | 12.6 µM (active) |
| CCOC(=O)c1ccc2c(c1)N(Cc1cccc(OC)c1)C(=O)c1ccccc1S2(=O)=O | -13.7% (inactive) |  |
| Cc1ccc(N2C(=O)C3N=NN(CC(=O)N4N=C(c5cccc6ccccc56)CC4c4ccccc4)C3C2=O)cc1 (stereo unspecified) |  | 7.94 µM (active) |
| COc1ccccc1-c1noc(CSc2nnc(-c3ccccc3)n2-c2ccc(C)c(C)c2)n1 | -9.67% (inactive) |  |
| CCCCOc1ccc(CNC(=O)c2ccc3c(c2)N(C)C(=O)C2CCCCN32)cc1 (stereo unspecified) | 13.9% (inactive) |  |
| Cc1ccc(OCc2nnc(NC(=O)OCC(C)C)s2)cc1 |  | 20 µM (active) |
| COc1ccccc1NC(=O)c1oc2ccccc2c1NC(=O)COc1ccccc1OC | -7.97% (inactive) |  |
| COc1cc(/C=N\NC(=O)CNC(=O)c2cccc([N+](=O)[O-])c2)ccc1O | 6.36% (inactive) |  |
| O=C(Nc1cc(Cl)cc(Cl)c1)c1ccc2c(c1)N(Cc1cccc(Cl)c1)C(=O)c1ccccc1S2=O (stereo unspecified) | -5.94% (inactive) |  |
| Cc1ccc2cccc(NC(=O)c3ccc(OC(C)C)cc3)c2n1 | -1.78% (inactive) |  |
| Cc1ccc(NC(=O)Cc2ccc(NC(=O)N3CCCCc4ccccc43)cc2)cc1 | 16.9% (inactive) |  |
| O=C(Nc1sc2c(c1-c1nc3ccccc3[nH]1)CCCC2)C1CC1 |  | 25.1 µM (active) |
| COc1ccc(/C(C)=N/NC(=O)CCC(=O)Nc2ccc(Cl)cc2Cl)c(OC)c1 | 9.51% (inactive) |  |
| O=C(O)c1ccc(Cn2c(SCc3ccc(F)cc3)nc3ccncc32)cc1 | 2.53% (inactive) |  |
| Cc1cccc(COc2ccccc2/C=N/Nc2ccc([N+](=O)[O-])cc2)c1 |  | 25.1 µM (active) |
| CC(=O)Nc1ccc(S(=O)(=O)NCC2CCC(C(=O)NCCc3ccccc3)CC2)cc1 (stereo unspecified) | -2.5% (inactive) |  |
| Cc1cccc(NC(=O)c2ccc3nc(C(C)C)oc3c2)c1C | -5.86% (inactive) |  |
| Cc1nc(SCC(=O)Nc2ccc(C(=O)O)cc2)n[nH]1 | 6.79% (inactive) |  |
